# Structures can show the parent of a compound that is named as a salt. ± gives the standard deviation or the standard deviation of the averaged measurements.
# Experiments:
# Conditions in all cases: 25 µM; exposure: 24-48 hpf
# [1] = test system: Danio rerio Tg(wt1b:EGFP) embryo, pronephros; assay: glomerular separation, fold change vs DMSO control; higher = glomeruli further apart (abnormal)
# Summary of the method: (§1)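 Every feature is expressed as a fold change relative to the averaged DMSO-treated embryos of the same day. The exposure ran from 24 to 48 hpf at 28.5°C, with dechorionated Tg(wt1b:EGFP) zebrafish embryos in HEPES-buffered E3 containing 0.003% PTU, 0.5% DMSO and 25 μM compound. Dorsal pronephros images taken in agarose-filled 96-well plates were reduced to maximum projections, on which 16 reference points were set by hand in Fiji for a macro to compute distances and angles. Values more than 2 SD from the feature mean were not used.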
# [2] = test system: Danio rerio Tg(wt1b:EGFP) embryo, pronephros; assay: glomerular width (mean of left and right), fold change vs DMSO control; higher = wider glomerulus
# Summary of the method: as §1
# [3] = test system: Danio rerio Tg(wt1b:EGFP) embryo, pronephros; assay: fraction of imaged embryos annotated as normal kidney; higher = less nephrotoxic; extreme values may be limits of the assay
# Summary of the method: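 The read-out is the proportion of embryos in each treatment manually annotated as normal-kidney. Exposure ran from 24 to 48 hpf at 28.5°C in 12-well plates, using dechorionated Tg(wt1b:EGFP) zebrafish embryos in 5 mM HEPES-buffered E3 with 0.003% PTU, 0.5% DMSO and 25 μM compound. For imaging, larvae were anaesthetised with tricaine, positioned dorsally in agarose-filled 96-well plates and captured by widefield fluorescence (470 nm, 10 z-slices), with scoring done on maximum projections.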
# [4] = test system: Danio rerio Tg(wt1b:EGFP) embryo, pronephros; assay: pronephric angle neck segment to proximal convoluted tubule (mean of left and right), fold change vs DMSO control; higher = larger pronephric angle
# Summary of the method: as §1
SMILES,glomerular separation [1],glomerular width [2],fraction of imaged embryos annotated as normal kidney [3],pronephric angle neck segment [4]
CN1CCN(C(c2ccccc2)c2ccc(Cl)cc2)CC1 (stereo unspecified) [Chlorcyclizine hydrochloride],1.13 ± 0.62,0.995 ± 0.017,0.917,0.966 ± 0.022
CC(=O)[C@H]1CC[C@H]2[C@@H]3CC=C4C[C@@H](O)CC[C@]4(C)[C@H]3CC[C@]12C [Pregnenolone],1.31 ± 0.74,1.14 ± 0.018,0.583,0.999 ± 0.16
CN(C)CCOC(=O)C(c1ccccc1)C1(O)CCCC1 (stereo unspecified) [Cyclopentolate hydrochloride],0.745 ± 0.24,0.9284 ± 0.0066,0.75,1.02 ± 0.035
NNC(=O)c1ccncc1 [Isoniazid],0.891 ± 0.099,1.09 ± 0.032,1,0.978 ± 0.02
